# Cruzain inh Det = inhibitors of Trypanosoma cruzi cruzain with detergent | purified cruzain, Z-FR-AMC fluorescence, 0.01% Triton | 200,000 tested, 0.43% active | AID 1478 | Potency, µM, for inactives: max response, negative = inhibition, most hits filed as inhibitors;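 further: plate controls were neutral wells for no effect and buffer without enzyme for full effect; nearly all actives have a fitted effect of over 40% in size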
# Target sequence (P25779 123-467 limits assumed): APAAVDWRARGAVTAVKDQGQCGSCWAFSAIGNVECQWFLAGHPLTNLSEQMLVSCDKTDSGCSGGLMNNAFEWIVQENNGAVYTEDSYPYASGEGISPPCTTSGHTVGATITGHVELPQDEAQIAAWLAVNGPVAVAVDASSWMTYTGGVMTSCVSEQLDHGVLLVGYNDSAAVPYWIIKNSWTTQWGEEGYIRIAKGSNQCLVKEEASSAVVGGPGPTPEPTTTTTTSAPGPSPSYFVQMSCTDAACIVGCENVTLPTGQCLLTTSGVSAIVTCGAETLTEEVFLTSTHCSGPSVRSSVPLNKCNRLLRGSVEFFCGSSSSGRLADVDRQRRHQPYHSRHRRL
#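 In this qHTS format, compounds are incubated with 1.5 nM cruzain for 15 min at room temperature before 2 uM Z-FR-AMC is added. Release of AMC is followed at 360/450 nm, and progress is taken as the 60 s fluorescence difference.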
# Cruzain inh noDet = blocks cruzain activity in detergent-free assay | Potency, µM, for inactives: max response, negative = inhibition, most hits filed as inhibitors | P25779 | 200,000 tested, 2.3% active | purified cruzain, Z-FR-AMC fluorescence, no detergent | AID 1476;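 further: plate controls were enzyme without inhibitor for no effect and buffer without enzyme for full effect; nearly all actives have a fitted effect of over 40% in size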
#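 Detergent-free condition (0.00005% Triton X-100) in acetate buffer pH 5.5 with DTT. 1.5 nM enzyme and compound were pre-mixed 15 min, then 2 uM Z-FR-AMC substrate added; reaction progress from fluorescence change between first and third reads (60 s).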
# * = called active by the depositor; ? = inconclusive; ! = not active in a repeat. In the library only some 2.5% were active in any assay of this set; here they are far more common. The call rests on the fitted dose curve; in most records, active means well fitted curve in the direction sought with a large enough effect; inconclusive means small, poorly fitted or top-dose-only effect, or another doubt; inactive means no such curve, though single readings can be large; an effect the other way counts as inactive or inconclusive. Potency means the concentration at half of the fitted maximal effect.
SMILES,Cruzain inh Det,Cruzain inh noDet
O=C(NCCc1ccccc1)c1ccc2c(c1)N(Cc1ccc(Cl)cc1)C(=O)c1ccccc1S2(=O)=O,-1.8%,?
Cc1ccc(-c2nnc(Nc3ccc(Cl)c(Cl)c3)c3ccccc23)cc1S(=O)(=O)N(C)C,-2.8%,6.31µM*
Cc1c(C)c2cc3c(c(C)c2oc1=O)OCN(CCc1ccccc1)C3,2.4%,?
COc1ccc(OC)c(Nc2ncc3c(n2)CCN(Cc2cc(OC)c(OC)c(OC)c2)C3)c1,-0.2%,-1.9%
CCCN1Cc2cccc(C(=O)Nc3cccc(C(=O)OCC)c3)c2C1=O,-2.6%,-4.8%
Cc1ccc(NC(=O)C(=O)NCC(c2ccc3c(c2)OCO3)N2CCOCC2)c(C)c1 (stereo unspecified),-1.2%,-6.7%
O=C(Nc1cccc(C(F)(F)F)c1)c1ccc2snnc2c1,-3.7%,-11.5%
Cc1ccc2c(CC(=O)Nc3c(C(=O)Nc4cccc(Cl)c4)oc4ccccc34)coc2c1C,-2.1%,?
COc1cc(OC)c(Nc2c3c(nc4nc(-c5cccs5)nn24)CCCC3)cc1Cl,-5.7%,?
CCc1ccc(NCc2cc3ccc(OC)cc3n(CC(=O)Nc3ccccc3OC)c2=O)cc1,-5.6%,-21.2%
CCOC(=O)c1ccc(N2C(=O)c3n[nH]c(-c4ccco4)c3C2c2cccc(O)c2)cc1 (stereo unspecified),-16.8%,-13.7%
CCn1c(=O)c2sccc2n2c(CCCC(=O)N3CCN(c4ccc(OC)cc4)CC3)nnc12,-0.7%,9.4%
Cc1cc(C)nc(Nc2nc3ccccc3[nH]2)n1,-21.4%,-20.4%
COC(=O)CSc1nnc2n(-c3ccccc3)c(=O)c3c4c(sc3n12)COC(C(C)C)C4 (stereo unspecified),-0.2%,-8.9%
CCOC(=O)c1c(NC(=O)Nc2ccc(Cl)cc2)sc(C)c1C,-0.8%,25.1µM*
NC(=O)c1c(N)sc2c1CCCC2,-21.9%,20µM*
CCc1ccccc1NC(=O)C1c2ccccc2Oc2ccccc21,-1.6%,25.1µM*
CCCC(=O)Nc1ccc(Nc2ccccc2)cc1,-4.0%,13.0%
Nc1ccncc1,3.16µM*!,3.55µM*!
O=C(Nc1nc2c(Cl)cccc2s1)c1ccc(S(=O)(=O)N2CCc3ccccc32)cc1,-2.1%,3.16µM*
Cc1ccc2cccc(NC(=O)c3ccc(-c4ccc(Br)cc4)o3)c2n1,1.0%,-12.4%
CO[C@@H]([CH2][Hg])CN1C(=O)c2ccccc2S1(=O)=O.Cn1c(=O)c2nc[nH]c2n(C)c1=O,2.2%,-1.2%
O=C(CSc1nc2c([nH]c3ccccc32)c(=O)n1-c1ccccc1)Nc1ccc2c(c1)OCCO2,-5.4%,25.1µM*
Cc1cc(Br)ccc1NC(=O)c1cc2c(s1)-c1ccccc1SC2,-7.4%,7.94µM*
O=C(CNC(=O)c1ccccc1F)OCC(=O)N1CCCCC1,15.8µM*,?
SMILES,Cruzain inh Det,Cruzain inh noDet
COc1cccc(C(=O)NCCc2csc3nc(-c4ccccc4F)nn23)c1OC,-3.2%,-4.6%
Fc1ccccc1N1CCN(c2c3c(nc4nncn24)CCC3)CC1,-0.3%,-17.7%
COc1cccc(NC(=O)C2CCN(S(=O)(=O)c3c(C)noc3/C=C/c3cccs3)CC2)c1,-2.6%,15.8µM*
CC(=O)Nc1ccc(S(=O)(=O)N2CCC(n3c(C)nc4cccnc43)CC2)cc1,1.4%,-4.2%
COc1ccc(-c2nc(NC(=O)c3ccccc3)sc2-c2ccc([N+](=O)[O-])cc2)cc1,-1.8%,7.94µM*
Cc1ccc(-c2nc3ccccc3n2C)o1,-2.2%,3.8%
CCc1cccc(CC)c1NC(=O)c1ccc2c(c1)CCN2S(=O)(=O)c1ccccc1,-1.9%,-2.8%
Cn1c(=O)oc2cc(S(=O)(=O)Nc3ccc4c(c3)OCO4)ccc21,2.3%,31.6µM*
Cc1ccc(CC(NC(=O)c2ccccc2)C(=O)N2CCCC2C(=O)O)cc1 (stereo unspecified),1.8%,0.4%
COc1ccc2[nH]c3c(c2c1)CCNC3=O,-3.0%,-2.7%
O=C(Nc1cccc(-c2nc3ccccc3o2)c1)c1ccc(-c2ccc(Br)cc2)o1,-1.9%,?
CN(C)c1ccc(NC(=O)c2sc(SCC(=O)Nc3nccs3)nc2N)cc1,-7.1%,?
COc1ccc(/C=C/C(=O)Nc2cc(C)nn2-c2nc3ccccc3[nH]2)cc1,-28.7%,?
CCN(c1ccccc1)S(=O)(=O)c1ccc(F)c(C(=O)Nc2ccc(C)cc2)c1,-0.5%,8.1%
O=C(Nc1ccc(Cl)cc1)Nc1ccc2c(c1)N1CCN=C1S2,?,31.6µM*
COC(=O)C(C)Sc1nc2c([nH]c3ccccc32)c(=O)n1-c1ccc(OC)cc1 (stereo unspecified),-3.9%,-2.5%
O=[N+]([O-])c1cccc(-c2ccc(/C=N/n3c(-c4ccccc4)n[nH]c3=S)o2)c1,-4.1%,15.8µM*
CCc1ccc(S(=O)(=O)c2nnn3c2nc(NCc2cccs2)c2sccc23)cc1,-5.7%,-6.9%
CN(Cc1ccco1)C(=O)c1ccc2c(c1)N(Cc1ccccc1F)C(=O)c1ccccc1S2,-3.5%,-14.2%
CCOc1ccccc1NC(=O)Cc1csc(COc2cccc(C)c2)n1,-9.1%,-1.3%
Nc1nnc(SCC(=O)NCCOc2ccccc2)s1,28.2µM*,?
Cn1c(=O)c(=O)n(C)c2cc(N3CCCC3)c(NC(=O)c3ccccc3Cl)cc21,-2.7%,-11.6%
NC1=NC2(CCCCC2)N=C(Nc2ccc(Br)cc2)N1,28.2µM*,20µM*
COc1ccc(CCNC(=O)c2ccc3nc(-c4ccco4)c(-c4ccco4)nc3c2)cc1OC,14.1µM*,-5.8%
O=C(Cn1ccn(-c2cccc(Cl)c2)c(=O)c1=O)NCCc1ccccc1,-1.5%,-7.5%
SMILES,Cruzain inh Det,Cruzain inh noDet
CC(=O)N1CCCc2cc(S(=O)(=O)N(C)CC(=O)Nc3ccc(Cl)cc3C)ccc21,-1.4%,?
CC(C)c1ccc(-c2nc(C(N)=O)c3c(n2)n(-c2ccc4c(c2)OCO4)c(=O)n3C)cc1,-1.9%,7.6%
Cc1cc(C)c2nc(NC(=O)c3ccc(S(=O)(=O)N4CCCC4)cc3)sc2c1,2.8%,?
O=C(CNC(=O)c1ccccc1F)OCc1cc(=O)n2nc(C3CCCCC3)sc2n1,-9.0%,-6.3%
Cc1ccc(C(=O)NCC(=O)OCC(=O)NC2CCS(=O)(=O)C2)cc1C (stereo unspecified),15.8µM*,25.1µM*
COc1ccc(NC(=O)CSC2=Nc3ccccc3C3=NC(CCC(=O)NCc4ccco4)C(=O)N23)cc1 (stereo unspecified),1.5%,-12.7%
COc1cccc(CNc2nc3c(-c4cccc(C)c4)nnn3c3ccccc23)c1,-0.9%,-1.0%
O=C(CNC(=O)c1ccco1)OCC(=O)c1ccc2c(c1)CCCC2,-9.9%,-0.5%
Cc1ccc(C)c(Nc2nn3c(=O)c4ccc(C(=O)NCc5cccs5)cc4nc3s2)c1,-0.5%,-7.1%
CC(C)C[C@@H]1NC(=O)[C@H](C(C)C)NC(=O)c2cc([N+](=O)[O-])cc(I)c2NCC[C@@H](C(N)=O)NC1=O,14.1µM*,5.4%
Cn1ccnc1SCC(=O)c1cc2ccccc2o1,-12.6%,25.1µM*
COCCOC(=O)c1c(N)n(Cc2ccco2)c2nc3ccccc3nc12,-4.6%,-0.5%

# Screens as filed in PubChem.
